Among the data in PubChem BioAssay are composite z-score values, retold here.

The test deals with Albumin (Bos taurus) (UniProt P02769). Briefly: bovine serum albumin binders on microarray, profiling panel, artefact control for SMM control protein annotation, biochemical, small-molecule microarray, Alexa647 label, 635/667 nm fluorescence (AID 1118).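 Further: score merges 667 nm emission intensity and signal-to-noise per printed compound spot.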 To be noted: BSA-A647 binding, fluorescence 635 nm, higher = more signal.
Albumin (Bos taurus), sequence (P02769 whole entry, looked up): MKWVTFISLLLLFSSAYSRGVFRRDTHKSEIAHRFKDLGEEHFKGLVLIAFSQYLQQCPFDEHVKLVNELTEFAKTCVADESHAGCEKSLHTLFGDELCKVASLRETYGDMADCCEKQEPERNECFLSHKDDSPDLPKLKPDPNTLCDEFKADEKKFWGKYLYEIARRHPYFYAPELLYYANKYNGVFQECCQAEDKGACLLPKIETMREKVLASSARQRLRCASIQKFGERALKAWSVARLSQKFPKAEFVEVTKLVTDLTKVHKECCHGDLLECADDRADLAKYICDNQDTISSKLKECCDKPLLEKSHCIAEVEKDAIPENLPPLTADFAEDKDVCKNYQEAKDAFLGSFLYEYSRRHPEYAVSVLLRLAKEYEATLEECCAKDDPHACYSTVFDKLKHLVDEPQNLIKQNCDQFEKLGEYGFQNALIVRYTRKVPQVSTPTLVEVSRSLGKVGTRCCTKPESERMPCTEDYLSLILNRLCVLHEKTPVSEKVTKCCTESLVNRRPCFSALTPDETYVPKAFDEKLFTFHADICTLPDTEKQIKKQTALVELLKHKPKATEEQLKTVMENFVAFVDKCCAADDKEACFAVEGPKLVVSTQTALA
`C=CCC(OC(C)=O)[C@@H]1[C@@H](N(Cc2ccc(-c3ccccc3)cc2)C(=O)c2ccc(C)cc2)c2cc(OCCCO)ccc2N1C(=O)c1ccc2ccccc2c1` (some centres undefined) returned a composite z-score of 0.608. For `COc1ccc(C(O)C2C=CC3C(=O)N(C)C(=O)C3N2Nc2ccc([N+](=O)[O-])cc2[N+](=O)[O-])cc1OCc1ccccc1` (centres undefined), the composite z-score is 0.747. `CN1C(=O)C2C=CC(C(O)c3ccc(-c4ccccc4)s3)N(Nc3ccccc3)C2C1=O` (centres undefined) returned a composite z-score of 0.945. The compound `N#Cc1ccc(C(O)C2C=CC3C(=O)NC(=O)C3N2Nc2ccccn2)cc1` (centres undefined) showed a composite z-score of 0.95. To `CCCC=C(CCC)[C@@H](NC(=O)c1ccco1)c1ccc(C(=O)OC)cc1` belongs 0.779. With `COc1ccc([Si](C)(C)[C@@H]2[C@@H](CC(=O)N(CCO)Cc3ccccc3)O[C@]3(C(=O)N(Cc4ccc(N5CCC5=O)cc4)c4ccccc43)[C@H]2C)cc1`, the composite z-score was 0.212. `Cc1ccc(F)cc1S(=O)(=O)N[C@@H]1CCN(Cc2ccc3[nH]ccc3c2)C1` had a composite z-score of -0.213. To `C=C(/C(=C/C[C@H](OC(=O)c1ccncc1)c1ccccc1OCCO)c1cc(C(=O)OC)ccc1OC)C(C)C` belongs 0.407; to `CCOC(=O)C1=CC[C@@H](c2ccc(F)cc2)N(S(=O)(=O)c2ccc(C)cc2)[C@H]1c1ccc([N+](=O)[O-])cc1`, 0.854; to `C=CC[C@@]1(C(=O)N(C)C)N=C(c2ccc(OCCCO)cc2)O[C@@H]1c1ccccc1`, 0.434. Consider `CC(C)C(=C=CC[C@@H](O)c1cccc(OCCO)c1)CCO`, for which the composite z-score stood at 0.161. Regarding `[N-]=[N+]=NCc1ccccc1C[C@]1(C(=O)N2CCOCC2)N=C(c2ccc(OCCCO)cc2)O[C@H]1c1ccccc1CN=[N+]=[N-]`, the composite z-score amounted to 0.954. Turning to `COc1ccc(NN2C(C(O)c3cc(C(F)(F)F)cc(C(F)(F)F)c3)C=CC3C(=O)N(C4CCCCC4)C(=O)C32)cc1` (centres undefined), the composite z-score amounted to 0.771.

`CC=CC(O)C1C=CC2C(=O)N(C)C(=O)C2N1NC(=O)OC(C)(C)C` (centres undefined) returned a composite z-score of 1.03. `[N-]=[N+]=NCc1ccccc1[C@@H]1OC(c2ccc(OCCCO)cc2)=N[C@]1(Cc1ccccc1)C(=O)NCc1ccccc1` displayed a composite z-score of 0.937. The same measure for `COCCOC(=O)N1C(=O)[C@@]2(c3cc(C#CCCO)ccc31)[C@H](C(=O)N1CCc3cc(OC)c(OC)cc3C1)[C@H]1C(=O)O[C@H](c3ccccc3)[C@H](c3ccccc3)N1[C@@H]2c1ccccc1OCCO`: 0.357; for `C=CCOC(=O)[C@@H]1[C@H]2C(=O)O[C@H](c3ccccc3)[C@H](c3ccccc3)N2[C@H](c2ccc(OCCOC(=O)[C@H]3C[C@H]4C(=O)NCC(=O)N4[C@H]3c3ccc(O)cc3)cc2)[C@@]12C(=O)Nc1ccc(I)cc12`: -1.07.

`C=CCC(OC(C)=O)[C@@H]1[C@@H](N(Cc2cc3ccccc3o2)C(=O)Cc2ccc(OC)cc2)c2cc(OCCCO)ccc2N1C(=O)Cc1ccc2ccccc2c1` (some centres undefined): the composite z-score was 0.402.

For `C[C@H]1C2[C@H](Cc3ccccc3)NC(=O)[C@]23C(=O)NCC(=O)N2CCC[C@H]2C(=O)NC/C=C\C/C=C/C3[C@@H]2O[C@]12C` (some centres undefined), the composite z-score is -0.674.

`COC(=O)C1=CC(CCCO)=CC(C2CC2)N(Cc2cccc(OC(F)(F)F)c2)C=C1C(=O)OC` (centres undefined) yielded a composite z-score of 0.896. Compound `CCCCC(O)C1C=CC2C(=O)NC(=O)C2N1Nc1ccccn1` (centres undefined) gave a composite z-score of 0.082. In the case of `CCCCC(=C=CC[C@H](O)c1ccc(OCCO)cc1)C[C@H](O)c1ccccn1`, the composite z-score was -0.273. As for `CC(C)CNC(=O)[C@@H]1c2ccccc2C(=O)N(CC23CC4CC(CC(C4)C2)C3)[C@H]1c1ccc(CO)cc1`, the composite z-score worked out at 0.486. Compound `CCN(CC)c1ccc(N2CC=CC34O[C@@H]5C=CCOC(=O)[C@@H]5[C@H]3C(=O)N(CCCO)[C@@H]4C2=O)cc1` (some centres undefined) showed a composite z-score of -0.997.
